# Screening results deposited in PubChem by National Center for Advancing Translational Sciences (NCATS).
# TbPYK inhibitor – qHTS of Trypanosoma Brucei Inhibitors; TbPYK enzyme, Kinase-Glo Plus ATP luminescence, 45 min; Potency, µM (doses to about 76.8 µM), hits mostly inhibitors; actives 0.12% (n = 410,000); note: nearly all actives have a fitted effect of over 50% in size
#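 Luminescence from Kinase-Glo Plus, added after a 45-minute room-temperature reaction, served as the end-point read-out. The enzyme and substrate were preincubated with compound before ADP (130 uM final) initiated turnover. Concentration-effect curves came from normalized qHTS data.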
# LmPK inhibitor – qHTS Assay for Inhibitors of Leishmania Mexicana Pyruvate Kinase (LmPK). Potency, µM (top dose mostly 57.5 µM), most hits filed as inhibitors. actives 0.37% (n = 290,000). Q27686. purified LmPK, Kinase-Glo ATP luminescence, 1 h
# Target sequence (Q27686 whole entry, looked up): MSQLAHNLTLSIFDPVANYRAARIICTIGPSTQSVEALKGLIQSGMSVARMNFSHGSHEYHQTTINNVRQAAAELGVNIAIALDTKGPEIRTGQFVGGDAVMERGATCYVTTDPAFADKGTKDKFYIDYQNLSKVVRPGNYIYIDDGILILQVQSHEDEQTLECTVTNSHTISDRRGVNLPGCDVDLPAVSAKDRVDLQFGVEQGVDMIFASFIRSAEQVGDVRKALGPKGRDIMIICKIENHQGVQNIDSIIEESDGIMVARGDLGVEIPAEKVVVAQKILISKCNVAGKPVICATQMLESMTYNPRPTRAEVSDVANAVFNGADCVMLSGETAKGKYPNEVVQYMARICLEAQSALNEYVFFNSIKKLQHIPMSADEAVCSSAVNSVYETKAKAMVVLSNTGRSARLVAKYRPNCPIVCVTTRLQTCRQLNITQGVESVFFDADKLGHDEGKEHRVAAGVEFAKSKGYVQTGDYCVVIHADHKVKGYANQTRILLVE
#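 qHTS format; LmPK 0.1 nM; substrates PEP 0.5 mM and ADP 0.1 mM. One-hour room-temperature incubation, then coupled luciferase luminescence; 0.5 nM enzyme wells mark activation.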
# HCMV inh – qHTS Assay for inhibitors of the human cytomegalovirus (HCMV); HFF cells, HCMV-luciferase reporter, 72 h; active compounds read low; activity change, negative = inhibition, % at 57.5 µM; actives 4.5% (n = 410,000); AID 1259415, 2018; in the data active = activity change below about -60%; inconclusive = no clear call, values can overlap the other calls; inactive = above about -39%
#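 Luciferase read-out from HCMV-luciferase-infected HFFs (MOI 1 PFU/cell) 72 h post infection at 37C; compounds added after 16 h cell attachment; activity normalized between buffer-only basal and Salinomycin (10uM) inhibitor controls.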
# Vaccinia Venus – qHTS for Stage-Specific Inhibitors of Vaccinia Orthopoxvirus: Venus Reporter Primary qHTS. Vaccinia virus Venus reporter expression, fluorescence. Potency, µM (doses to about 36.5 µM), hits mostly inhibitors. actives 0.46% (n = 330,000); calls by dose curve; tested in A549 cells; note: nearly all actives have a fitted effect of over 30% in size
# Vaccinia mCherry – qHTS for Stage-Specific Inhibitors of Vaccinia Orthopoxvirus: mCherry Reporter Primary qHTS; Vaccinia virus mCherry reporter infection, fluorescence; Potency, µM (titrated, usually from 36.5 µM), usual class: inhibitors; actives 0.63% (n = 310,000); calls by dose curve; tested in A549 cells; note: nearly all actives have a fitted effect of over 35% in size
# A number is an active result; i = inactive; ? = inconclusive; nt = no result given. Most compounds without a hit are left out; they make up all but 5% or so of the library. Unless noted, calls come from the whole dose curve; as a rule, active = well fitted curve in the direction sought with a large enough effect; inconclusive = small, poorly fitted or top-dose-only effect, or another doubt; inactive = no such curve, though single readings can be large; an effect the other way counts as inactive or inconclusive.
SMILES,TbPYK inhibitor,LmPK inhibitor,HCMV inh,Vaccinia Venus,Vaccinia mCherry
O=C(c1c[nH]c2ccccc12)C(Cl)c1ccccc1 (stereo unspecified),i,i,-100.1,?,?
COc1ccc(-c2c[n+]3c(n2-c2ccccc2)CCCCC3)cc1,i,i,-96.0,nt,nt
O=C1CN(C(=O)CSc2nc3ccccc3c(=O)n2CC2CCCO2)c2ccccc2N1 (stereo unspecified),i,i,i,nt,nt
CCOC(=O)c1sc2nc(C)nc(NCc3ccc(Cl)cc3)c2c1C,i,i,-68,i,i
O=C(COc1ccccc1F)Nc1ccc(OCc2cc(=O)n3ccccc3n2)cc1,i,nt,-61.1,i,i
COc1cc(N)ccc1Nc1c2ccccc2nc2ccccc12,i,nt,nt,?,?
COc1ccc(-c2cn3ccc4ccccc4c3n2)cc1,i,i,i,i,i
CCc1cc2cc(C)ccc2nc1SCC(=O)N1CC(=O)Nc2ccccc21,i,i,?,i,i
Cc1cccc(Nc2ccccc2C(=O)O)c1C,i,i,-63,i,i
Cc1ccc(CN2CCS(=O)(=O)CC2)cc1,i,i,i,i,nt
COc1cc(/C=C2\SC(=S)N(CC(=O)Nc3ccc(O)cc3)C2=O)cc(OC)c1OC,i,i,-75,nt,nt
CC1(c2cc([N+](=O)[O-])cc([N+](=O)[O-])c2)CC(C)(C)N(C(=O)c2ccccc2)c2ccccc21 (stereo unspecified),i,i,i,nt,nt
Fc1ccccc1CN(CCN1CCOCC1)C(=S)Nc1ccccc1Cl,i,i,i,i,i
CC1=C(c2ccc(C(C)C)cc2)S(=O)(=O)N=C1N1CCN(c2ccccc2F)CC1,i,nt,-62,?,?
Cc1ccccc1-n1c(-c2ccoc2C)n[nH]c1=S,?,28µM,i,i,i
Cc1[nH]c2ccccc2c1/C=N/NC(=O)c1cccc([N+](=O)[O-])c1,i,i,-61,i,i
COc1ccc(-c2noc(N3CCC(C(=O)Nc4cc(OC)ccc4OC)CC3)n2)cc1,i,i,i,?,i
CC(=O)Nc1ccc(S(=O)(=O)N2CCC(C(=O)NCCc3c[nH]c4ccccc34)CC2)cc1,i,i,i,nt,nt
O=C1C2C(C(=O)N1/N=C/c1ccc(N3CCCCC3)o1)C1C=CC2C12CC2 (stereo unspecified),25µM,i,i,i,i
COc1cc(NS(C)(=O)=O)ccc1Cc1c2ccccc2nc2ccccc12,nt,nt,nt,?,1.3µM
COc1ccc(-c2noc(CCC(=O)N(C)c3cc(Cl)ccc3OC)n2)cc1,i,nt,i,i,i
Cn1c(N2CCOCC2)c(/C=N/OC(=O)c2ccc(F)cc2)c2ccccc21,i,i,-95.2,nt,nt
O=C(c1cc2cc(F)ccc2[nH]1)N1CCN(Cc2ccc3c(c2)OCO3)CC1,i,i,i,nt,nt
COc1ccc(Cl)cc1C(=O)NNC(=O)CNC(=O)c1ccco1,i,nt,-99,nt,nt
COc1ccc(NC(=O)CN(C)C(=O)C(Sc2ccccc2)c2ccccc2)cc1 (stereo unspecified),i,nt,-72,nt,nt
SMILES,TbPYK inhibitor,LmPK inhibitor,HCMV inh,Vaccinia Venus,Vaccinia mCherry
CCOC(=O)c1ccc(N2C(=O)c3n[nH]c(-c4ccco4)c3C2c2ccc(F)cc2)cc1 (stereo unspecified),i,nt,-89,i,i
O=C(Nc1cccc(C(F)(F)F)c1)Oc1ccc(Cl)c2cccnc12,i,i,?,?,?
COc1ccc(S(=O)(=O)c2c(C(=O)c3ccc(C)c(C)c3)cnc3ccc(F)cc23)cc1,i,nt,i,i,i
COc1ccc(CCN2CC(C(=O)NCCc3ncccc3C)CCC2=O)cc1 (stereo unspecified),i,nt,i,i,i
COCCCNC(=O)C1CC(=O)N(C2CCCC2)C1 (stereo unspecified),i,i,i,i,i
Cc1nn(-c2ccc(F)cc2)c2nc(N)c(C#N)c(-c3ccc(O)c(O)c3)c12,i,i,i,?,?
c1ccc2c(c1)C1=NCCN1c1ccccc1-2,i,nt,-103,?,?
COc1ccccc1CN1CCN(C(=O)c2ccco2)CC1,i,i,i,i,i
COc1cc(/C=N\NC(=O)c2ccc(-c3ccccc3)cc2)cc(Br)c1O,i,i,-68,i,?
O=[N+]([O-])c1ccc(/C([O-])=C(/C(=S)NCc2ccco2)[n+]2ccccc2)cc1,i,i,-61.0,i,i
CCCc1c(NC(=O)Nc2ccc(F)cc2)cnn1-c1ccccc1,i,i,-67,nt,nt
CCOC(=O)c1nn(-c2ccc(F)cc2)c2nc(CC(C)C)c(C#N)c(=O)n12,i,i,i,nt,nt
Cc1cc(C(=O)CSc2nc(N)cc(N)n2)c(C)n1CC1CCCO1 (stereo unspecified),i,nt,i,i,i
Cc1ccc(NC(=O)c2ccc(NC(=O)CCS(=O)(=O)c3cccs3)cc2)cc1F,i,nt,i,i,i
CCN(CC(=O)Nc1ccc(NC(C)=O)cc1)C(=O)c1ccc(COc2ccc(C(C)(C)C)cc2)cc1,i,nt,-61.6,nt,nt
COc1ccccc1OCCn1cc(/C=N/NC(N)=S)c2ccccc21,i,i,?,1.3µM,?
CN(c1ccc(C(=O)N2CCN(c3ccccc3F)CC2)cc1)S(=O)(=O)c1ccccc1,i,i,i,i,i
CCOC(=O)c1cnc(SCc2nc(N)nc(Nc3ccccc3)n2)nc1N,i,i,-82,i,i
O=c1c(-c2ccccc2)c(O)c2ccccc2n1-c1ccccc1,i,i,-64,i,i
COc1ccccc1N1CCN(c2ccnc3cc(Cl)ccc23)CC1,i,i,-63,i,11µM
CCOC(=O)c1c(N)sc(=S)c2c1CCC2,i,i,i,i,i
O=C(O)CCCCCCCCCC(=O)c1cccs1,i,i,i,i,nt
CC1=NNC(=O)/C1=C\c1cn(-c2ccccc2)nc1-c1ccc(Cl)cc1,i,i,-102,8.9µM,10µM
Cc1ccc(-c2n[nH]c(=S)n2/N=C/c2cccs2)cc1,?,i,i,i,i
CCOc1ccc(/C=C/C(O)=C2/C(=O)N(C)C3(C)CC2c2ccccc2O3)cc1OC (stereo unspecified),i,i,-98,i,?
CN(CC(=O)NC(=O)NCc1ccccc1)Cc1ccc(Cl)cc1,i,i,i,i,i
CNc1ccc(Br)cc(C(=O)/C=C/c2ccc(Cl)cc2Cl)c1=O,i,i,i,i,i
NC(=O)CCn1c(C(=O)c2ccc(Cl)cc2)c2ccccc2[n+]1[O-],i,i,-88.1,i,i
CCC(NC(=O)CCc1c(C)c2cc3c(C)c(C)oc3cc2oc1=O)C(=O)N[C@@H](Cc1ccccc1)C(=O)O (stereo partly specified),i,i,i,i,i
CCOC(=O)N1CCN(C(=O)c2ccc3c(=O)n(CCC4=CCCCC4)c(=O)[nH]c3c2)CC1,i,i,i,nt,nt
